From PubChem BioAssay
Active and inactive are the calls of the source.

Assays:
Albumin (Bos taurus) = Albumin (Bos taurus) (UniProt P02769); assay: compounds binding labelled BSA control protein – biochemical, small-molecule microarray, Alexa647 label, 635/667 nm fluorescence, artefact control for SMM control protein annotation, profiling panel (AID 1118); conditions: BSA-A647 binding, fluorescence 635 nm, higher = more signal;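 further: score merges 667 nm emission intensity and signal-to-noise per printed compound spot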
[1] = probe aXIP binding to arrayed compounds – biochemical, NeuroSMM set, 635/667 nm fluorescence, primary screen (AID 1119); conditions: small-molecule microarray, higher = more signal, called active from +8 up or from −8 down;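 further: probe is the protein aXip251-270 applied at 1 µg/mL to compound-printed slides; binding of probe to printed compounds measured as 667 nm fluorescence plus signal to noise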
[2] = probe aNOTCH3 binding on compound microarray – biochemical, small-molecule microarray, 635/667 nm fluorescence, primary screen (AID 1120); conditions: higher = more signal;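 further: probe is a biotin-tagged antibody raised against NOTCH3 rather than NOTCH3 protein; score merges spot fluorescence near 667 nm with spot signal to noise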
[3] = probe aNOTCH2 binding on compound microarray – biochemical, small-molecule microarray, 635/667 nm fluorescence, primary screen (AID 1121); conditions: higher = more signal;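 further: score merges feature fluorescence read at 667 nm with its signal to noise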
[4] = target: Carbonic anhydrase 2 (Homo sapiens) (UniProt P00918); assay: compounds binding carbonic anhydrase 2 – biochemical, small-molecule microarray, Alexa647-labelled CAII, profiling panel (AID 1122); conditions: CAII-A647 binding fluorescence, higher = more signal
[5] = COS7 lysate on small-molecule microarray, probe aHis, 635 nm (AID 1123); conditions: COS7 cell lysate, fluorescence, higher = more signal;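 further: z-score combines 667nm fluorescence intensity with signal-to-noise per printed compound spot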
[6] = probe aLAP1 signal on lysate-treated microarray – cell lysate, small-molecule microarray, COS7 lysate, primary screen (AID 1124); conditions: probe aLAP1, fluorescence, higher = more signal;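 further: lysate comes from COS7 cells expressing LAP1 and is applied at 0.3 µg/mL; score merges spot fluorescence near 667 nm with signal-to-noise over triplicate slides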
Sam68 (KHDRBS1) = assay: compounds binding KHDRBS1 protein – biochemical, small-molecule microarray, 635 nm fluorescence, primary screen (AID 1125); conditions: higher = more signal;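 further: score merges 667 nm channel intensity with signal to noise over triplicate slides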
[7] = test system: Chordin-like protein 2 (CHRDL2); assay: compounds binding chordin-like 2 – biochemical, small-molecule microarray, 635 nm fluorescence, primary screen (AID 1126); conditions: fluorescence 635 nm, higher = more signal;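 further: printed compound slides probed with Chrdl2 protein at 4 µg/mL for 1 h at 4 C; score merges 667 nm emission intensity with signal to noise over three replicate slides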
[8] = target: Concanavalin-A (Canavalia ensiformis) (UniProt P02866); assay: compounds binding concanavalin A lectin – biochemical, small-molecule microarray, Alexa647 label, 635 nm, artefact control for SMM control protein annotation, primary screen (AID 1127); conditions: ConA-A647 binding fluorescence, higher = more signal;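 further: z combines 667 nm emission intensity with signal-to-noise across three replicate slides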
Chain of Concanavalin-A (Canavalia ensiformis) (P02866 whole entry, looked up): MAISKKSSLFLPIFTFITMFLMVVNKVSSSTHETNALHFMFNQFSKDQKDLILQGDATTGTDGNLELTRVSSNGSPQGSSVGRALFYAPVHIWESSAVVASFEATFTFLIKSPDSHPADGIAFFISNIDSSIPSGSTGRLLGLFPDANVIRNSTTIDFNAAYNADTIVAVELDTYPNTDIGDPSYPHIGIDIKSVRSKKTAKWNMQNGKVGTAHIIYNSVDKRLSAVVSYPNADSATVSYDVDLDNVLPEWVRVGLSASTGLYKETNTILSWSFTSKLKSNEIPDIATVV

Chain of Albumin (Bos taurus) (P02769 whole entry, looked up): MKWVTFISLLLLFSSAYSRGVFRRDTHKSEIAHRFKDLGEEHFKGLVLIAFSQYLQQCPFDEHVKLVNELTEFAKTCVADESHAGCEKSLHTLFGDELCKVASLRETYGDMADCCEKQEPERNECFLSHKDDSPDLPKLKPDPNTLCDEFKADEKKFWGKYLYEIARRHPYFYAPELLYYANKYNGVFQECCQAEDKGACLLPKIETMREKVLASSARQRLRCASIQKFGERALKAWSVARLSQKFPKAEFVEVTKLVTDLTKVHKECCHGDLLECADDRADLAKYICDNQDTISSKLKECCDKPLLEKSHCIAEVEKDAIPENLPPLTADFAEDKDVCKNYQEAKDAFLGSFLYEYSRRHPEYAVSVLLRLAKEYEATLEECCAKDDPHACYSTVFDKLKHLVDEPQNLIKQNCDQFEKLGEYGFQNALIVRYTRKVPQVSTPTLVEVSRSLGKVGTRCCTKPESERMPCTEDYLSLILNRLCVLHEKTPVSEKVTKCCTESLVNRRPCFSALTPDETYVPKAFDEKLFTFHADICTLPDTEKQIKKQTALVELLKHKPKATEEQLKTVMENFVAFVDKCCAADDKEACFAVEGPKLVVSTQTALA

Structure (SMILES) | composite z-score (Albumin (Bos taurus)) | composite Z-score [1] | composite z-score [2] | composite z-score [3] | composite z-score [4] | composite z-score [5] | composite z-score [6] | composite z-score (Sam68 (KHDRBS1)) | composite z-score [7] | composite z-score [8]
CCOC(=O)C1=CCN(S(=O)(=O)c2ccc(C)cc2)C1c1ccccc1 (stereo not given) | 1.02 | 0.728 (inactive) | 0.0836 | -0.0607 | 0.685 | 1.69 | 0.709 | 1.08 | 0.132 | 1.14
C=CCNC(=O)[C@H]1[C@@H]2C(=O)O[C@@H](c3ccccc3)[C@@H](c3ccccc3)N2[C@@H](c2ccc(OCCO)cc2)[C@]12C(=O)Nc1ccc(C#CCNC(N)=O)cc12 | 0.601 | -0.262 (inactive) | 0.103 | -0.0624 | 0.587 | 0.261 | -0.113 | 1.18 | -0.269 | 1.1
CCOC(=O)C[C@H]1[C@H](OC(=O)c2ccc(-c3ccccc3)cc2)[C@@H](NC(=O)CC(C)C)c2cc(OCCCO)ccc2N1C(=O)c1ccccc1 | 0.506 | -0.221 (inactive) | -0.0057 | -0.124 | 0.108 | 0.806 | -0.2 | 1.03 | 0.0549 | 0.27
CC(=O)NCCCC[C@@H]1NC(=O)[C@@H]2C[C@H](C(=O)NCCCCCCN)[C@H](c3cccc(OCCO)c3)N2C1=O | 0.851 | 0.801 (inactive) | -0.0682 | -0.149 | 0.779 | 1.72 | 1.89 | 1.12 | -0.878 | 1.12
C=CCC(OC(C)=O)[C@@H]1[C@@H](N(Cc2ccc(-c3ccccc3)cc2)C(=O)c2ccc(C)cc2)c2cc(OCCCO)ccc2N1C(=O)Cc1ccc2ccccc2c1 (stereo not given in full) | 0.233 | -0.645 (inactive) | -0.0362 | -0.159 | -0.14 | 0.772 | -0.0769 | -0.106 | 0.248 | 0.202
CCCCC(=C=CC[C@H](O)c1ccc(OCCO)cc1)C[C@H](O)c1cc(Cl)cc(Cl)c1O | 0.377 | 0.671 (inactive) | -0.0178 | -0.133 | 0.456 | 0.271 | 0.163 | 0.805 | 0.44 | 0.72
CC=CC(O)C1C=CC2C(=O)NC(=O)C2N1Nc1ccccn1 (stereo not given) | 0.456 | 0.289 (inactive) | -0.0362 | -0.112 | 0.463 | 0.717 | 0.654 | 0.463 | 1.04 | 0.855
C=CCC(OC(C)=O)[C@@H]1[C@@H](N(Cc2cc3ccccc3o2)C(=O)c2ccc(-c3ccccc3)cc2)c2cc(OCCCO)ccc2N1C(=O)Cc1ccc(OC)cc1 (stereo not given in full) | 0.0787 | 0.443 (inactive) | -0.0189 | -0.14 | -0.284 | 0.401 | -0.237 | 0.0416 | 0.186 | 0.444
O=C(NCCN1CCOCC1)[C@@H]1c2ccccc2C(=O)N(Cc2ccccc2)[C@H]1c1ccc(CO)cc1 | 0.16 | 0.283 (inactive) | -0.272 | -0.116 | 0.688 | 0.392 | -0.274 | -0.673 | -1.38 | 0.581
CC1CC/C=C\[C@H]2OC34C=CCN(C(C)(C)C)C(=O)[C@H]3N(C(CO)C(C)C)C(=O)[C@@H]4C2C(=O)O1 (stereo not given in full) | -0.667 | 0.148 (inactive) | -0.0647 | -0.0974 | 0.867 | 1.37 | 0.876 | 0.117 | -0.165 | -0.268
CC1(C)C(=O)C(c2ccccc2)=C2CN3C(=O)N(CCc4ccccc4)C(=O)C3(Cc3ccc(C(F)(F)F)cc3)C=C21 (stereo not given) | 0.925 | -0.301 (inactive) | 0.561 | 0.306 | 0.581 | 2.1 | 0.014 | 0.764 | -1.06 | 0.702
CCOC(=O)C=Cc1cc(F)ccc1O | -0.0584 | -0.276 (inactive) | -0.0324 | -0.0995 | 0.384 | 0.149 | 0.0926 | 0.161 | 0.133 | 0.126
C=CCC(OC(C)=O)[C@@H]1[C@@H](N(Cc2cccc3ccccc23)C(=O)Cc2ccc(F)cc2)c2cc(OCCCO)ccc2N1C(=O)c1ccc(-c2ccccc2)cc1 (stereo not given in full) | 0.621 | -0.248 (inactive) | 0.0847 | 0.054 | -0.119 | 0.644 | 0.505 | -0.738 | -0.335 | -1.6
COC(=O)C1=CC(CCCO)=CC(C)N(Cc2cccc(OC(F)(F)F)c2)C=C1C(=O)OC (stereo not given) | 1.03 | -0.288 (inactive) | 0.147 | -0.0743 | 0.8 | 2.63 | 0.348 | 1.27 | -0.595 | 0.355
CC(C)C[C@@H]1NC(=O)CNC(=O)[C@@]23C(=O)N[C@@H](Cc4ccccc4)C2[C@H](C)[C@@]2(C)O[C@H]2C3/C=C/C/C=C\CNC1=O (stereo not given in full) | -0.007 | 0.692 (inactive) | 0.0026 | -0.102 | 0.461 | 0.718 | 0.461 | 1.29 | 0.764 | -0.404
CC(C)(C)OC(=O)CC[C@]12N=C(c3ccc(OCCCO)cc3)O[C@H]1c1ccccc1N(Cc1ccccc1)C2=O | 0.0468 | 2.86 (inactive) | 0.0525 | -0.0456 | 0.557 | 2.39 | 0.504 | 1.3 | 0.581 | 0.995
C=C[C@@H](OC)[C@H](OC(=O)Nc1ccc(OC)cc1)c1ccc(OC)c(O)c1 | -0.787 | 0.43 (inactive) | -0.246 | -0.203 | 0.415 | 1.36 | 0.0218 | -0.853 | -0.96 | -0.613
COC(=O)[C@@]1(Cc2ccc(F)cc2)[C@H]2c3cc(C(=O)N4CCCC4)n(C)c3C[C@H]2CN1C(=O)c1ccccc1 | 0.942 | 0.929 (inactive) | 0.49 | 0.295 | 0.76 | 3.32 | 1.01 | 1.31 | -1.04 | 0.683
CN(C)CCCCCCNC(=O)[C@@H]1C[C@@H]2C(=O)N[C@@H](CCCCN)C(=O)N2[C@@H]1c1ccc(O)cc1 | 0.73 | 3.97 (inactive) | 2.14 | 0.999 | 0.74 | 3.41 | 0.611 | 1.32 | 1.36 | 1.24
CN1C(=O)C2C=CC(C(O)c3ccc(F)cc3)N(NC(=O)OC(C)(C)C)C2C1=O (stereo not given) | 0.854 | 0.134 (inactive) | 0.0155 | -0.0317 | 0.695 | 2.48 | 0.215 | 1.03 | -1.3 | 0.923
[N-]=[N+]=NCc1ccccc1[C@@H]1OC(c2ccc(OCCCO)cc2)=N[C@]1(Cc1ccccc1N=[N+]=[N-])C(=O)N1CCCCC1 | 0.354 | 0.038 (inactive) | -0.137 | -0.116 | 0.56 | 2.57 | 0.0904 | 1.22 | -0.39 | 1.14
C=C(/C(=C/C[C@H](OC(=O)c1ccncc1)c1ccccc1OCCO)c1cnc2ccccc2c1)C(C)C | 0.706 | 0.0746 (inactive) | 0.145 | -0.126 | 0.566 | 0.443 | 0.0737 | 1.31 | 1.18 | 1.19
C=CCC(OC(C)=O)[C@@H]1[C@@H](N(Cc2ccc(-c3cccc(C(F)(F)F)c3)o2)C(=O)Cc2ccc(OC)cc2)c2cc(OCCCO)ccc2N1C(=O)Cc1ccc2ccccc2c1 (stereo not given in full) | 0.315 | -0.0998 (inactive) | -0.158 | -0.14 | -0.121 | 0.631 | -0.31 | -0.0204 | -0.0929 | -0.0477
C=C(C)C1CCC(C(O)C2C=CC3C(=O)N(C)C(=O)C3N2Nc2cc(OC)c(OC)c(OC)c2)CC1 (stereo not given) | 0.941 | -0.0192 (inactive) | 0.263 | -0.0598 | 0.703 | 1.46 | 0.0507 | 1.29 | 0.464 | 0.974
COCCOC(=O)N1C(=O)[C@@]2(c3ccccc31)[C@H](c1ccccc1OCCO)N1[C@H](c3ccccc3)[C@H](c3ccccc3)OC(=O)[C@H]1[C@@H]2C(N)=O | 0.856 | 1.26 (inactive) | -0.0324 | -0.181 | 0.565 | 2.36 | 1.01 | 1.3 | 0.651 | 1.18
CCOC(=O)C[C@H]1[C@H](OC(=O)c2ccccc2-c2ccccc2)[C@@H](NC(=O)c2ccccc2)c2cc(OCCCO)ccc2N1C(=O)c1ccccc1 | 0.505 | -0.383 (inactive) | -0.0647 | -0.019 | 0.666 | 0.677 | 0.513 | 0.42 | 0.116 | 0.178
CC(C)=CCCC(C)=CC(O)C1C=CC2C(=O)N(c3ccccc3)C(=O)C2N1Nc1ccccc1F (stereo not given) | 0.846 | 0.0502 (inactive) | 0.0258 | -0.186 | 0.662 | 1.3 | 0.561 | 1.13 | -0.308 | 1.14
